# Reference: PubChem BioAssay
# Activity calls are given as the source filed them.
# Experiments:
# [1] = optical density shifts of acrAB sulA E. coli – strain DRC41, OD650, 48 h, E. coli filamentation inducer project, primary screen (AID 1152); conditions: higher = more signal, called active from +8 up or from −8 down;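 also: E. coli MC1000 strain DRC41 lacking acrAB efflux pump and sulA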
# [2] = probe aLefty1 binding on compound microarray – biochemical, small-molecule microarray, 635/667 nm fluorescence, primary screen (AID 1153); conditions: higher = more signal;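 also: score merges spot fluorescence with signal-to-noise ratio from the scanned slide images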
# [3] = plasmodial surface anion channel blockers, osmotic lysis – cell-based, P. falciparum Indochina, OD700, 1 h, primary screen (AID 1154); conditions: P. falciparum Indochina infected RBC osmotic lysis, higher = more signal, called active from +8 up or from −8 down
# [4] = plasmodial surface anion channel blockers, osmotic lysis – cell-based, P. falciparum Indochina, OD700, 2 h, primary screen (AID 1155);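 also: lysis reports solute entry through the parasite surface anion channel PSAC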; conditions: P. falciparum Indochina infected erythrocytes, higher = more signal, called active from +8 up or from −8 down
# [5] = changes in parasitized red cell lysis, either direction – P. falciparum Indochina, OD700, 3 h, PSAC antagonist project, primary screen (AID 1156); conditions: P. falciparum-infected erythrocytes, osmotic lysis, higher = more signal, called active from +8 up or from −8 down
# [6] = plasmodial surface anion channel blockers, osmotic lysis – cell-based, P. falciparum Indochina, OD700, 18 h, primary screen (AID 1157); conditions: P. falciparum Indochina infected erythrocytes, osmotic lysis OD700, 18 h; higher = more signal, called active from +8 up or from −8 down
# [7] = S6 kinase pathway phospho-S6 level changes – cell-based, A549, cytoblot, luminescence, serum-stimulated, primary screen (AID 1158); conditions: 5 h, higher = more signal;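 also: serum-stimulated A549 lung adenocarcinoma cells; signal is phosphorylated S6 detected by cytoblot immunostaining with HRP secondary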
# [8] = molecular target: NADPH oxidase 2 (Homo sapiens) (UniProt P04839); assay: compounds shifting NOX2 Amplex Red fluorescence – cell-based, HEK293-NOX2, PMA-stimulated, NOX inhibitor project, primary screen (AID 1159); conditions: 45 min, higher = more signal, called active from +8 up or from −8 down; also: test concentration not given here
# [9] = molecular target: NADPH oxidase 4 (Homo sapiens) (UniProt Q9NPH5); assay: compounds shifting NOX4 Amplex Red fluorescence – cell-based, HEK293-NOX4, tetracycline-induced, NOX inhibitor project, primary screen (AID 1160); conditions: HEK293-NOX4, Amplex Red H2O2 fluorescence, 45 min; higher = more signal, called active from +8 up or from −8 down
# [10] = molecular target: NADPH oxidase 5 (Homo sapiens) (UniProt Q96PH1); assay: compounds shifting NOX5 Amplex Red fluorescence – cell-based, HEK293-NOX5, NOX inhibitor project, primary screen (AID 1161); conditions: HEK293-NOX5, ionomycin, 45 min, higher = more signal
# Chain of NADPH oxidase 5 (Homo sapiens) (Q96PH1 whole entry, looked up): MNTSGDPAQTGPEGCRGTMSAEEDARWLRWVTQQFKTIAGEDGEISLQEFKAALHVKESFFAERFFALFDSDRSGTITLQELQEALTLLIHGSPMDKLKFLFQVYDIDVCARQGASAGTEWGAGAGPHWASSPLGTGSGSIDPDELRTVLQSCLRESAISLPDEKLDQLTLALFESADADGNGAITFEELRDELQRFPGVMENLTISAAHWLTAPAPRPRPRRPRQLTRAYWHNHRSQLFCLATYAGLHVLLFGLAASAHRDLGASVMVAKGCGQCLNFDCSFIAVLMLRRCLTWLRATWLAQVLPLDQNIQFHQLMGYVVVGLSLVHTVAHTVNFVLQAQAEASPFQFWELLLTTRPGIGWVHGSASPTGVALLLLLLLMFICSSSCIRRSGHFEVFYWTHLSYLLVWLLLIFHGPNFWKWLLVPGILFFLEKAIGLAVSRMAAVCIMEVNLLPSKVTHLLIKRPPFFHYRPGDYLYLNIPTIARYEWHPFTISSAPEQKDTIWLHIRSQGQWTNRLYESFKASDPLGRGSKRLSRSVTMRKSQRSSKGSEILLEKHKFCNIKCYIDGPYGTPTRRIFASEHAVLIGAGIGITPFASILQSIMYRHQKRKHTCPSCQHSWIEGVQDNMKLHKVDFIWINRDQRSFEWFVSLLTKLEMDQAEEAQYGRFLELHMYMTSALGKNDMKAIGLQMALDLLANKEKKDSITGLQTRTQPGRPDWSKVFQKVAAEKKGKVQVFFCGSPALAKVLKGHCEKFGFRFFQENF
# Chain of NADPH oxidase 2 (Homo sapiens) (P04839 whole entry, looked up): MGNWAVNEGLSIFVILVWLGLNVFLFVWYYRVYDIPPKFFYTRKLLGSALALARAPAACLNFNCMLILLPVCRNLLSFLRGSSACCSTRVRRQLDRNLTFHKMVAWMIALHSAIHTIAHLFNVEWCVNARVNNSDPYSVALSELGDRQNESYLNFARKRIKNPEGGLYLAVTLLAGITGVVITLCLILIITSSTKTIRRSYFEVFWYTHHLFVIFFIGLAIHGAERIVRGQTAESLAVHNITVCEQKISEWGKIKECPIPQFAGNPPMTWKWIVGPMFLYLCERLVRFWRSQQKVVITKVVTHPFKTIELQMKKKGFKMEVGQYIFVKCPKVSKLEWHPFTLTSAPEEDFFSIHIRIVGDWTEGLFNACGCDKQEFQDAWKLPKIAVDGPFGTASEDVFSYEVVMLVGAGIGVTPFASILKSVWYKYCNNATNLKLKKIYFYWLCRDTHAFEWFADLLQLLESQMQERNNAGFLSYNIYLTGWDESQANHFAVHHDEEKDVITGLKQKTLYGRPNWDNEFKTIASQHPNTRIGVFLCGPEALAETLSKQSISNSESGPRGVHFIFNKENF
# Chain of NADPH oxidase 4 (Homo sapiens) (Q9NPH5 whole entry, looked up): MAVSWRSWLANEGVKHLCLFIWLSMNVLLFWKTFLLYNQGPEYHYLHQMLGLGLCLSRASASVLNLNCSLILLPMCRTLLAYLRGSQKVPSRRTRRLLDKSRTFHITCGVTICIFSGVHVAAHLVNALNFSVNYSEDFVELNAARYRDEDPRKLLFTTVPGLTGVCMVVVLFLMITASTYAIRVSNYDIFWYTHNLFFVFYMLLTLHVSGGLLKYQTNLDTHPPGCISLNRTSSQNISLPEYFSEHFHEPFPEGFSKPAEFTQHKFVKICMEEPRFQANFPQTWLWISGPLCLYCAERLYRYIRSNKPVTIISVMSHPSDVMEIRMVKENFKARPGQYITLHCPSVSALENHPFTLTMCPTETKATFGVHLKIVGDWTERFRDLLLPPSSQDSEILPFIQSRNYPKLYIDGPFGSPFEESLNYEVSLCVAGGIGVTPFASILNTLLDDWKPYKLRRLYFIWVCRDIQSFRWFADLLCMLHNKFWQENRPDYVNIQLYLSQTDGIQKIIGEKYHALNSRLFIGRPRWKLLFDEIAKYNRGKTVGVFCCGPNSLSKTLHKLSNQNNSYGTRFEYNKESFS
SMILES,z-score [1],composite z-score [2],z-score [3],z-score [4],z-score [5],z-score [6],z-score [7],z-score [8],z-score [9],z-score [10]
C[C@H]1C2[C@H](Cc3ccccc3)NC(=O)[C@]23C(=O)N[C@@H](Cc2ccccc2)C(=O)N2CCC[C@H]2C(=O)NC/C=C/CC/C=C/C3[C@@H]2O[C@]12C (stereo not given in full),-0.488 (inactive),0.32,1.13 (inactive),0.186 (inactive),0.0233 (inactive),0.599 (inactive),-0.191,1.25 (inactive),1.11 (inactive),1.25
C=CCN1C(=O)[C@@]2(O[C@@H](CCO)[C@H]([Si](C)(C)c3ccc(OC)cc3)[C@H]2C)c2cc(N3CCCCC3=O)ccc21,0.424 (inactive),0.102,23.8 (active),7.85 (inactive),-0.302 (inactive),1.9 (inactive),1.44,-1.63 (inactive),-0.258 (inactive),-0.607
C=C(/C=C\CNS(=O)(=O)c1ccc(C)cc1)[C@H](O)[C@H]1CCCN1S(=O)(=O)c1ccccc1[N+](=O)[O-],-0.473 (inactive),-0.0366,12.1 (active),2.16 (inactive),1.03 (inactive),0.77 (inactive),-0.208,-0.264 (inactive),-2.04 (inactive),-1.77
Cc1ccc(S[C@]2(C(=O)NCc3ccccc3)CC(=O)N(Cc3ccccc3C(F)(F)F)[C@@H]2c2ccc(CO)cc2I)cc1,0.852 (inactive),0.056,5.8 (inactive),0.943 (inactive),0.836 (inactive),0.279 (inactive),0.316,0.708 (inactive),-1.5 (inactive),1.11
C=C(COC)C(=O)CC[C@@H](OC(=O)c1ccccc1-c1ccccc1C(=O)O)c1ccccc1OCCO,-0.564 (inactive),-0.103,5.01 (inactive),0.281 (inactive),1.03 (inactive),-0.209 (inactive),-0.813,0.26 (inactive),-0.182 (inactive),-0.933
CN(C)CCCCCCNC(=O)[C@@H]1C[C@@H]2C(=O)N[C@@H](CCCC[N+](C)(C)C)C(=O)N2[C@@H]1c1cccc(OCCO)c1,1.44 (inactive),0.0651,5.12 (inactive),-0.16 (inactive),1.47 (inactive),-1.04 (inactive),2.66,-0.0444 (inactive),0.249 (inactive),1.55
COC(=O)[C@@]1(Cc2ccccc2)[C@H]2c3cc(C(=O)N(C)C)n(Cc4nc5ccccc5[nH]4)c3C[C@H]2CN1C(=O)c1ccccc1,0.989 (inactive),0.0063,4.51 (inactive),-0.2 (inactive),0.57 (inactive),-0.949 (inactive),0.965,-0.273 (inactive),0.839 (inactive),-0.155
C=C(C(=O)CC[C@@H](OC(=O)c1ccccc1-c1ccccc1C(=O)O)c1ccc(OCCO)cc1)C(C)C,-0.383 (inactive),0.312,13.6 (active),1.37 (inactive),1.2 (inactive),0.405 (inactive),-0.26,1.43 (inactive),0.123 (inactive),-1.3
COC(=O)c1ccc(OC)c(/C=C\CC(OC(=O)c2ccncc2)c2ccccc2)c1 (stereo not given),2.32 (inactive),-0.206,20.4 (active),3.1 (inactive),0.543 (inactive),-1.02 (inactive),1.93,-0.552 (inactive),0.529 (inactive),-0.408
CO[C@H]1O[C@H](CO)[C@@H](OC(=O)CCc2ccccc2)[C@@H]2OC(=O)[C@@H](Cc3ccc4ccccc4c3)C/C=C/C[C@H](Cc3ccc4ccccc4c3)C(=O)O[C@@H]12,0.411 (inactive),-0.949,2.85 (inactive),-0.498 (inactive),-1.88 (inactive),-1.71 (inactive),0.795,1.5 (inactive),-0.27 (inactive),-0.995
CN1C2C=C(c3ccc(CO)cc3)C(C3C(=O)N(C(N)=O)C(=O)C32)C1C1CC1 (stereo not given),0.149 (inactive),-0.104,0.944 (inactive),0.411 (inactive),-0.103 (inactive),0.0864 (inactive),-0.0656,-1.57 (inactive),-1.29 (inactive),-0.739
COc1cc(CO)cc(I)c1O[C@H]1C=C(C(=O)NCCO)C[C@@H](N(CCN2CCOCC2)C(=O)C2CCCO2)[C@@H]1O (stereo not given in full),2.39 (inactive),-0.245,0.961 (inactive),-0.339 (inactive),0.483 (inactive),0.108 (inactive),0.545,-0.842 (inactive),0.225 (inactive),0.235
O=C1NC(=O)C2C1C=CC(C(O)c1ccc(F)cc1)N2Nc1ccc(Cl)cc1Cl (stereo not given),-1.89 (inactive),-0.017,3.43 (inactive),0.615 (inactive),-0.695 (inactive),1.22 (inactive),0.0765,-0.018 (inactive),-5.68 (inactive),-3.23
